The whole screen tested about 39,000 compounds, of which about 3,300 (8.5%) were called active. The list comes from a sample in which actives are over-represented; it also holds similar structures and randomly drawn compounds.

In the assay the test system is HepG2. Description: cytotoxicity call (relative viability < 0.9). As to conditions: 10 µM.
For `C[C@@H]1CN([C@H](C)CO)C(=O)c2cc(NS(=O)(=O)c3cn(C)cn3)ccc2O[C@@H]1CN(C)S(C)(=O)=O`, the cytotoxicity call is “inactive”.

`C[C@H](CO)N1C[C@H](C)[C@@H](CN(C)S(=O)(=O)c2ccc(Cl)cc2)OCCCC[C@H](C)Oc2ccc(NC(=O)Cc3ccccc3)cc2C1=O`: the cytotoxicity call was “active”.

Turning to `C[C@H]1CN([C@@H](C)CO)C(=O)c2c(c3ccccc3n2C)-c2ccccc2CO[C@H]1CN(C)CC1CCCCC1`, the cytotoxicity call is “inactive”.

Turning to `C[C@@H]1O[C@@H](O[C@H]2[C@H](OC(=O)[C@]34CCC(C)(C)C[C@H]3C3=CC[C@H]5[C@@]6(C)CC[C@H](O[C@@H]7O[C@H](CO)[C@@H](O)[C@H](O)[C@H]7O)C(C)(C)[C@@H]6CC[C@@]5(C)[C@]3(C)C[C@H]4O)OC[C@H](O)[C@@H]2O)[C@H](O)[C@H](O[C@@H]2OC[C@H](O)[C@H](O)[C@H]2O)[C@H]1O[C@@H]1OC[C@@H](O)[C@H](O[C@@H]2OC[C@H](O)[C@H](O)[C@H]2O)[C@H]1O`, the cytotoxicity call is “active”.

In the case of `Cc1ccc(S(=O)(=O)N(C)C[C@@H]2OCCCC[C@@H](C)Oc3ccc(NC(=O)Nc4ccccc4)cc3C(=O)N([C@@H](C)CO)C[C@@H]2C)cc1`, the cytotoxicity call is “inactive”.

Consider `C[C@H]1CCCCO[C@@H](CN(C)C(=O)Nc2ccc(C(F)(F)F)cc2)[C@@H](C)CN([C@@H](C)CO)C(=O)c2cc(NS(=O)(=O)c3cn(C)cn3)ccc2O1`, for which the cytotoxicity call was “inactive”.

`C[C@@H]1CCCCO[C@H](CN(C)S(=O)(=O)c2ccc(F)cc2)[C@@H](C)CN([C@@H](C)CO)C(=O)c2cc(NC(=O)C3CCCCC3)ccc2O1`: the cytotoxicity call is “inactive”.

Turning to `Cc1cc(C(=O)Nc2cccc3c2O[C@H](CN(C)Cc2ccc(C(=O)O)cc2)[C@H](C)CN([C@@H](C)CO)C3=O)n(C)n1`, the cytotoxicity call is “inactive”.

In the case of `C[C@@H]1CN([C@H](C)CO)C(=O)c2cc(NC(=O)Cc3ccccc3)ccc2O[C@@H](C)CCCCO[C@@H]1CN(C)Cc1ccc(C(=O)O)cc1`, the cytotoxicity call was “inactive”.

`COc1ccc(NC(=O)N(C)C[C@@H]2Oc3ccc(NS(=O)(=O)c4c(C)noc4C)cc3C(=O)N([C@@H](C)CO)C[C@H]2C)cc1`: the cytotoxicity call was “inactive”.

Regarding `Cc1ccc(S(=O)(=O)Nc2ccc3c(c2)CC(=O)N([C@@H](C)CO)C[C@H](C)[C@H](CN(C)Cc2ccc(Oc4ccccc4)cc2)O3)cc1`, the cytotoxicity call is “inactive”.

Regarding `Cc1noc(C)c1S(=O)(=O)N(C)C[C@@H]1OCCCC[C@H](C)Oc2ccc(NC(=O)Nc3cccc4ccccc34)cc2C(=O)N([C@H](C)CO)C[C@@H]1C`, the cytotoxicity call is “inactive”.

Turning to `COc1cc(/C=C/C(=O)C2=C(NCCc3ccccc3)S[C@H](c3ccc(O)c(OC)c3)CC2=O)ccc1O`, the cytotoxicity call is “inactive”.

`C[C@H](CO)N1C[C@H](C)[C@@H](CN(C)Cc2ccc3c(c2)OCO3)Oc2ccc(NC(=O)Cn3cnnn3)cc2C1=O`: the cytotoxicity call is “inactive”.

For the compound `O=C(C[C@@H]1CC[C@H]2[C@@H](COC[C@H](O)CN2C(=O)Nc2ccc(Cl)c(Cl)c2)O1)NCc1ccc(Cl)c(Cl)c1`, the cytotoxicity call is “inactive”.

Consider `Cc1ccc(S(=O)(=O)N(C)C[C@H]2Oc3ccc(NS(=O)(=O)c4c(C)noc4C)cc3C(=O)N([C@@H](C)CO)C[C@H]2C)cc1`, for which the cytotoxicity call was “inactive”.

`CC1CCC2C(C)C(OC(=O)CCC(=O)O)OC3OC4(C)CCC1C32OO4` (configuration not stated): the cytotoxicity call is “active”.

`COc1ccc([Si](C)(C)[C@H]2[C@H](CCO)O[C@@]3(C(=O)N(Cc4ccccc4)c4ccc(N(C=O)c5ccccc5)cc43)[C@@H]2C)cc1`: the cytotoxicity call was “active”.

In the case of `Cn1c(=O)c2[nH]c(Br)nc2n(C)c1=O` [listing 1 of 2 here], the cytotoxicity call was “inactive”.

`O=C(C[C@@H]1CC[C@@H](NC(=O)CN2CCOCC2)[C@@H](CO)O1)NC1CCC1`: the cytotoxicity call was “inactive”.

Consider `CC(=O)OC[C@H]1O[C@@H](NC(N)=O)[C@H](OC(C)=O)[C@@H](OC(C)=O)[C@@H]1OC(C)=O`, for which the cytotoxicity call is “inactive”.

For the compound `CC(C)NCC(O)c1ccc2ccccc2c1.Cl` (configuration not stated), the cytotoxicity call is “inactive”.

As for `C[C@@H]1CN([C@H](C)CO)C(=O)Cc2cc(NS(=O)(=O)c3cccs3)ccc2O[C@@H]1CN(C)S(=O)(=O)c1cccs1`, the cytotoxicity call was “inactive”.

`C[C@H]1CCCCO[C@H](CN(C)S(=O)(=O)c2ccc(F)cc2)[C@@H](C)CN([C@@H](C)CO)C(=O)c2cc(NC(=O)Nc3ccc(C(F)(F)F)cc3)ccc2O1`: the cytotoxicity call was “inactive”.

`COc1cc2ccc(=O)oc2c(OC)c1OC`: the cytotoxicity call is “inactive”.

Take `Cc1noc(C)c1S(=O)(=O)N(C)C[C@@H]1OCc2cn(nn2)CCCC(=O)N([C@H](C)CO)C[C@@H]1C`: the cytotoxicity call is “inactive”.

For `C[C@@H]1CN([C@H](C)CO)C(=O)Cc2cc(NC(=O)CCCCCC(=O)Nc3ccccc3N)ccc2O[C@@H]1CN(C)Cc1ccc(Oc2ccccc2)cc1`, the cytotoxicity call was “active”.

Regarding `O=C(CCCCC(=O)N/N=C/[C@H](O)[C@@H](O)[C@H](O)CO)NO`, the cytotoxicity call is “inactive”.

With `COc1ccc(S(=O)(=O)N(C)C[C@H]2OCCCC[C@H](C)Oc3ccc(NC(=O)Nc4ccc5c(c4)OCO5)cc3C(=O)N([C@H](C)CO)C[C@H]2C)cc1`, the cytotoxicity call was “inactive”.

As to `C[C@H]1CCCCO[C@@H](CN(C)CC2CCCCC2)[C@@H](C)CN([C@@H](C)CO)C(=O)c2cc(NC(=O)Nc3ccc(F)cc3)ccc2O1`, the cytotoxicity call is “active”.

With `C[C@@H]1CCCCO[C@H](CN(C)S(=O)(=O)c2ccccc2)[C@@H](C)CN([C@@H](C)CO)C(=O)c2cc(NC(=O)Nc3ccc(F)cc3)ccc2O1`, the cytotoxicity call is “inactive”.

`C[C@@H]1CN([C@H](C)CO)C(=O)c2cc(NS(=O)(=O)c3ccccc3)ccc2O[C@@H](C)CCCCO[C@@H]1CN(C)Cc1ccc(Cl)c(Cl)c1`: the cytotoxicity call was “active”.

Turning to `Cc1ccc(S(=O)(=O)Nc2ccc3c(c2)C(=O)N([C@@H](C)CO)C[C@@H](C)[C@@H](CN(C)Cc2ccc(Cl)c(Cl)c2)O3)cc1`, the cytotoxicity call is “active”.

On to `C[C@H]1CN([C@@H](C)CO)C(=O)c2cc(NS(=O)(=O)c3ccc(Cl)cc3)ccc2O[C@H]1CN(C)Cc1ccc(Cl)c(Cl)c1`, for which the cytotoxicity call is “active”.

On to `CON=C(C(=O)NC1C(=O)N2C(C(=O)O)=C(CSC(=O)c3ccco3)CSC12)c1csc(N)n1.Cl` (configuration not stated), for which the cytotoxicity call was “inactive”.

In the case of `Cc1noc(C)c1NC(=O)Nc1cccc2c1O[C@@H](CN(C)S(=O)(=O)c1ccccc1)[C@@H](C)CN([C@@H](C)CO)C2=O`, the cytotoxicity call is “inactive”.

Turning to `C[C@@H]1CN([C@@H](C)CO)C(=O)c2cc(-c3ccncc3)cnc2O[C@@H]1CN(C)S(=O)(=O)c1ccc(F)cc1`, the cytotoxicity call was “inactive”.

Regarding `C/C=C1\NC(=O)[C@H]2CSSCC/C=C/[C@H](CC(=O)N[C@H](C(C)C)C(=O)N2)OC(=O)[C@H](C(C)C)NC1=O`, the cytotoxicity call is “active”.

On to `C[C@H](CO)N1C[C@H](C)[C@H](CN(C)Cc2ccc(C(=O)Nc3ccccc3N)cc2)Oc2c(NS(C)(=O)=O)cccc2C1=O`, for which the cytotoxicity call was “inactive”.

Turning to `C[C@H](CO)N1C[C@H](C)[C@H](CN(C)Cc2ccc3c(c2)OCO3)OCCCC[C@H](C)Oc2ccc(NS(=O)(=O)c3ccccc3)cc2C1=O`, the cytotoxicity call was “inactive”.

In the case of `CN1C(=O)c2cc(NC(=O)c3cccs3)ccc2OC[C@@H]2O[C@H](CC(=O)NCC(F)(F)F)CC[C@@H]21`, the cytotoxicity call was “inactive”.

Regarding `C[C@@H]1CN([C@H](C)CO)C(=O)c2cc(NC(=O)Nc3ccc(C(F)(F)F)cc3)ccc2O[C@H]1CN(C)S(=O)(=O)c1ccc(Cl)cc1`, the cytotoxicity call was “active”.

For the compound `NC(=O)C1CCN(C(=O)c2ccc(NC3=N[C@H]4CS(=O)(=O)C[C@@H]4S3)cc2)CC1`, the cytotoxicity call is “inactive”.

With `Cn1c(=O)c2[nH]c(Br)nc2n(C)c1=O` [listing 2 of 2 here], the cytotoxicity call was “inactive”.

Take `C[C@@H]1CN([C@@H](C)CO)C(=O)Cc2cc(NS(=O)(=O)c3ccc(Cl)cc3)ccc2O[C@H]1CN(C)Cc1ccc(C(F)(F)F)cc1`: the cytotoxicity call is “inactive”.

For `N[C@H](CO)C(=O)O`, the cytotoxicity call was “inactive”.

On to `C[C@@H]1CN([C@H](C)CO)C(=O)Cc2cc(NC(=O)c3ccncc3)ccc2O[C@H]1CN(C)Cc1ccc(C(=O)O)cc1`, for which the cytotoxicity call is “inactive”.

For the compound `C[C@@H]1CCCCO[C@@H](CN(C)Cc2ccncc2)[C@@H](C)CN([C@@H](C)CO)C(=O)c2cc(NC(=O)Cc3ccccc3)ccc2O1`, the cytotoxicity call is “inactive”.

Consider `C[C@@H]1CCCCO[C@H](CN(C)Cc2ccc(C(F)(F)F)cc2)[C@H](C)CN([C@H](C)CO)C(=O)c2cc(NS(=O)(=O)c3cccs3)ccc2O1`, for which the cytotoxicity call is “active”.

Consider `Cn1cccc1CNCCCN1CCOCC1`, for which the cytotoxicity call is “inactive”.

Take `COc1ccc(NC(=O)N(C)C[C@@H]2OCCCC[C@@H](C)Oc3ccc(NC(=O)c4ccccc4)cc3C(=O)N([C@H](C)CO)C[C@H]2C)cc1`: the cytotoxicity call is “active”.

Take `C[C@@H]1CN([C@@H](C)CO)C(=O)c2cc(NC(=O)C3CCCCC3)ccc2O[C@H]1CN(C)Cc1ccc(-c2ccccc2)cc1`: the cytotoxicity call was “inactive”.

Regarding `C[C@H]1CCCCO[C@H](CN(C)S(C)(=O)=O)[C@@H](C)CN([C@@H](C)CO)C(=O)c2cc(NS(C)(=O)=O)ccc2O1`, the cytotoxicity call was “inactive”.

In the case of `C[C@@H]1CN([C@@H](C)CO)C(=O)Cc2cc(NC(=O)Nc3ccccc3)ccc2O[C@H]1CN(C)C(=O)Nc1cccc2ccccc12`, the cytotoxicity call is “inactive”.

As for `C[C@@H]1CN([C@@H](C)CO)C(=O)c2cc(NS(=O)(=O)c3ccc(F)cc3)ccc2O[C@@H](C)CCCCO[C@H]1CN(C)C(=O)Nc1ccccc1`, the cytotoxicity call is “inactive”.

Take `C[C@@H]1CCCCO[C@@H](CN(C)C(=O)Nc2ccc(F)cc2)[C@H](C)CN([C@H](C)CO)C(=O)c2cc(NC(=O)Nc3ccccc3)ccc2O1`: the cytotoxicity call is “inactive”.

For the compound `COc1ccc(NC(=O)Nc2ccc3c(c2)C(=O)N([C@@H](C)CO)C[C@@H](C)[C@@H](CN(C)S(C)(=O)=O)O3)cc1`, the cytotoxicity call is “inactive”.

Consider `C[C@H]1CN([C@@H](C)CO)C(=O)c2cc(NS(C)(=O)=O)ccc2O[C@@H]1CN(C)Cc1ccc(C(F)(F)F)cc1`, for which the cytotoxicity call is “inactive”.

On to `Cc1cc(=O)[n+]2cccc(O)c2[nH]1`, for which the cytotoxicity call was “inactive”.

Take `CO[C@H]1O[C@H](COC(=O)NCCCCCC(=O)NO)[C@H](OC(=O)Nc2ccccc2)[C@H](OC(=O)Nc2ccccc2)[C@H]1OC(=O)Nc1ccccc1`: the cytotoxicity call is “inactive”.

For `O=C(CCc1ccc(O)cc1)c1c(O)c([C@@H]2O[C@H](CO)[C@@H](O)[C@H](O)[C@H]2O)c(O)c([C@@H]2O[C@H](CO)[C@@H](O)[C@H](O)[C@H]2O)c1O`, the cytotoxicity call was “inactive”.

Take `C[C@H]1CN([C@@H](C)CO)C(=O)c2cccc(NC(=O)c3ccc(-c4nccs4)cc3)c2O[C@@H]1CN(C)C(=O)Nc1cccc2ccccc12`: the cytotoxicity call is “inactive”.

As to `CCCN(C)C[C@@H]1OCCCC[C@@H](C)Oc2ccc(NS(C)(=O)=O)cc2C(=O)N([C@H](C)CO)C[C@H]1C`, the cytotoxicity call was “inactive”.

`C[C@@H]1CCCCO[C@@H](CN(C)S(=O)(=O)c2ccc(Cl)cc2)[C@@H](C)CN([C@H](C)CO)C(=O)c2cc(NC(=O)NC3CCCCC3)ccc2O1`: the cytotoxicity call was “inactive”.

Take `Cc1noc(C)c1NC(=O)N(C)C[C@H]1Oc2ccc(NC(=O)NC(C)C)cc2CC(=O)N([C@@H](C)CO)C[C@H]1C`: the cytotoxicity call was “inactive”.

On to `Cc1noc(C)c1NC(=O)Nc1ccc2c(c1)C(=O)N([C@H](C)CO)C[C@H](C)[C@@H](CN(C)Cc1ccc(Cl)c(Cl)c1)OCCCC[C@@H](C)O2`, for which the cytotoxicity call was “inactive”.

With `C[C@H]1CN([C@@H](C)CO)C(=O)Cc2cc(NS(=O)(=O)c3cn(C)cn3)ccc2O[C@@H]1CN(C)Cc1ccccc1`, the cytotoxicity call was “inactive”.
